The values below come from PubChem BioAssay AID489018 (Southern Research Specialized Biocontainment Screening …, 2010).

The whole screen tested about 2,300 compounds, of which about 350 (15%) were called active. A selection follows. Results with a measured potency or affinity are listed apart. A number with no mark means an inactive call. The rule behind the calls is not given here.

A short description of the test: HepG2 cell cytotoxicity, dose response, cytotoxicity control for non-replicating M. tuberculosis project (AID 489018).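 Note: HepG2 human liver cells; 100% = vehicle-treated cells and 0% = background signal.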 Conditions: series mostly up to 20 µM; viability: at the top concentration.
A word on the viability: it is a read-out of living cells in per cent, often relative to untreated cells. `COc1cc(OC)cc(-c2nc3ccccc3c(=O)o2)c1`: the “viability” value was 94.9%.
The value for `O=C(COC(=O)c1ccccc1)NC12CC3CC(CC(C3)C1)C2` was 100%.
Then `O=C(CC(=O)c1ccccc1O)c1cccc(F)c1`, with 90.6%.
Then `O=C(O)c1ccc(NS(=O)(=O)/C=C/c2ccccc2)cc1O`, with 101%; and `CCn1c(NC(=O)C2CCCCC2)nc2ccccc21`, with 103% [at 5 µM]; and `Cc1cc(NC(=O)COc2ccccc2)ccc1Cl`, with 89.3%.
As for `O=c1cc(C(F)(F)F)[nH]c2c(C(F)(F)F)cccc12`, the “viability” value was 87.7%.
The value for `CCc1nonc1NC(=O)COc1ccc(Cl)c(C)c1` was 105%; that for `CCOC(=O)Nc1ccc2c(c1)N(C(=O)CCN1CCOCC1)c1ccccc1S2=O` (stereo not given) was 100%; that for `CCOC(=O)Nc1cccc(OCC(=O)Nc2ccccc2OC)c1` was 114%.
The value for `O=C(Nc1nc2ccccc2[nH]1)c1ccc(F)cc1` was 82.1%; that for `O=C(Nc1nc2ccccc2[nH]1)c1cccc(Cl)c1` was 88.9%; that for `CN1CCC(O)(c2ccc(Cl)cc2)C(C(=O)c2ccc(Cl)cc2)C1` (stereo not given) was 98.3%.
The value for `O=C(COc1ccc(Cl)cc1)Nc1ccccc1Cl` was 105% [at 5 µM]; that for `CC(C)c1ccc(OCC(=O)NCc2ccccc2)cc1` was 96.2%; that for `Cc1ccc(C)c(-c2nnc(NC(=O)C3=COCCO3)o2)c1` was 94.1%.
As to `O=C(NCCc1c[nH]c2ccccc12)c1cc2ccccc2oc1=O`, the “viability” value is 96.5%.
As for `COc1ccccc1N1CCN(C(=O)c2ccc([N+](=O)[O-])s2)CC1`, the “viability” value was 107% [at 5 µM].
The value for `Fc1ccc(-c2nn(-c3ccccc3)cc2CNCc2ccccc2)cc1` was 71.3%; that for `Cc1ccc(-n2cc(CNCCn3nc(C)cc3C)c(-c3ccc(F)cc3)n2)cc1` was 76.2%; that for `Cc1cc(Br)ccc1OCC(=O)NNC(=O)C(=O)Nc1ccccc1` was 109%.
Then `O=C(CCN1C(=O)/C(=C/c2ccccc2Cl)SC1=S)N1CCCC1`, with 102% [at 5 µM]; and `COc1cccc(OCc2nnc(-c3cccs3)o2)c1`, with 96.8%; and `Cc1ccc(Oc2c(C(N)=O)cc([N+](=O)[O-])cc2[N+](=O)[O-])cc1`, with 95.9% [at 5 µM].
Turning to `Cc1csc(=Nc2cccnc2)n1CC1CCCCC1`, the “viability” value is 89.3%.
The value for `CCOC(=O)c1csc(COc2ccc(OC)cc2)n1` was 103%; that for `COc1ccc(O)c(C(=O)CC(=O)c2ccc(F)cc2)c1` was 97%.
Then `Cc1ccc(NC(=O)C2=C(c3ccccc3)S(=O)(=O)CCS2(=O)=O)cc1`, with 104% [at 5 µM]; and `CCOC(=O)C1CCCN(Cc2ccc(OCc3ccccc3)cc2)C1` (stereo not given), with 100%.
Then `CCOC(=O)C1CCN(Cc2ccc(-c3ccccc3)cc2)CC1`, with 103%; and `Cc1ccc(C(=O)OCC(=O)N2CCCCCC2)c(O)c1`, with 104%.
As to `CCCCC1CCC(C(=O)Nc2ccc(S(=O)(=O)Nc3nccs3)cc2)CC1` (stereo not given), the “viability” value was 97.8%.
For the compound `Cc1nn(C)cc1/C=N/NC(=O)c1sc2ccccc2c1Cl`, the “viability” value was 83%.
Then `Cc1ccc(C(=O)N/N=C/c2cccc3ccccc23)cn1`, with 98%.
Consider `CC(C)c1nnc(NC(=O)c2cc3cc(Br)ccc3oc2=O)s1`, for which the “viability” value was 93.2%.
Then `O=C(OCc1ccc([N+](=O)[O-])cc1)c1ccc2ccccc2n1`, with 94.9%; and `CN(C)CC/C=C1\c2cc(Cl)ccc2Sc2cc(F)c(F)cc21`, with 112% [at 5 µM].
In the case of `O=C(CN1CCN(c2ccc([N+](=O)[O-])cc2)CC1)Nc1ccccn1`, the “viability” value was 77.3%.
Turning to `C/C(=N\NC(=O)c1cc([N+](=O)[O-])cc([N+](=O)[O-])c1)c1ccco1`, the “viability” value is 96%.
In the case of `COc1ccc(CN=C(C#N)C2=C(O)c3ccccc3C2=O)cc1`, the “viability” value is 88.4%.
Then `N/C(=N\OC(=O)c1cccc(Br)c1)c1ccc([N+](=O)[O-])cc1`, with 97.3%; and `CCOC(=O)COn1c(-c2cccc(Cl)c2)nc2ccc([N+](=O)[O-])cc21`, with 89.2%; and `O=c1c2cc(Cl)ccc2nc(-c2ccc([N+](=O)[O-])cc2)n1O`, with 78.1%.
The value for `O=c1c2c([N+](=O)[O-])cc([N+](=O)[O-])cc2sn1-c1ccc(Br)cc1` was 105%.
The value for `O=C(NCc1cccs1)c1cc(-c2ccc(O)cc2)on1` was 88.8%; that for `CC(C)(C)NC(=O)COC(=O)c1snc(C(=O)NC2CCCCC2)c1N` was 74.4%; that for `CCS(=O)(=O)c1c([N+](=O)[O-])ncn1C` was 92.7% [at 5 µM].
Consider `COc1ccc([N+](=O)[O-])c(S(=O)(=O)c2ccc(Cl)cc2)n1`, for which the “viability” value was 70.5%.
Then `CCOC(=O)c1c(C)nc2cc(C)ccn12`, with 94.2%; and `COC(=O)c1ccc(COC(=O)c2ccccn2)cc1`, with 105%.
The value for `CCc1ccc(/C=N/NC(=O)c2ccccn2)cc1` was 103% [at 5 µM]; that for `CCOc1ccc(C(=O)N/N=C(/C)C2C(=O)c3ccccc3C2=O)cc1` was 92.2%; that for `CCOc1ccc(C(=O)N/N=C/c2cccc3cccnc23)cc1` was 97.7% [at 5 µM].
Then `O=C1NC(=O)N(Cc2ccc(F)cc2)C(=O)/C1=C\c1ccc([N+](=O)[O-])s1`, with 102%.
Take `O=C(OCc1nnc(-c2ccccc2)o1)c1ccc(Br)o1`: the “viability” value was 106%.
The value for `Cc1ccccc1-n1c(C)cc(/C=N/NC(=O)c2ccncc2)c1C` was 92.9%.
The value for `CC(C)Cn1c([N+](=O)[O-])nc2c1c(=O)[nH]c(=O)n2C` was 103%; that for `CN1CCC(O)(c2cccs2)C(C(=O)c2cccs2)C1` (stereo not given) was 113%; that for `COc1ccc(C(C#N)=C2C=CC(=NO)C=C2)cc1` was 87.4%.
Then `CC/C(=C\C=C\[C@@H]1C=C[C@@H]2CCC[C@H]2[C@@H]1C(=O)c1ccc[nH]1)[C@@H]1O[C@@H]([C@@H](C)C(=O)O)CC[C@@H]1C`, with 87%.
